Vaccinia mCherry – vaccinia inhibition (mCherry reporter); Vaccinia virus mCherry reporter infection, fluorescence; Potency, µM (top dose mostly 36.5 µM), without a hit: at the highest dose activity change, negative = inhibition, hits mostly inhibitors; 310,000 compounds, 0.63% hits; AID 720579; calls by dose curve; tested in A549 cells; also: potency is read from the fitted curve at half-maximal effect; nearly all actives have a fitted effect of over 35% in size
Sm TGR inh – S. mansoni TGR enzyme inhibition; Q962Y6; 360,000 compounds, 3% hits; AID 485364; purified TGR, DTNB reduction, TNB absorbance 405 nm; Potency, µM (doses to about 114 µM), for the others: top-dose activity change, negative = inhibition, usual class: inhibitors; also: potency is read from the fitted curve at half-maximal effect; nearly all actives have a fitted effect of over 60% in size
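TGR 20 nM + NADPH 100 uM (dispensed conc.), cpd preinc 15 min RT; start with NADPH (500 uM addition) then DTNB (15 mM addition). Kinetic TNB absorbance, 405 nm filter. Four-parameter Hill fit across titration.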
Vaccinia Venus – vaccinia inhibition (Venus reporter). Vaccinia virus Venus reporter expression, fluorescence. Potency, µM (titrated, usually from 36.5 µM), for the others: at the top dose activity change, negative = inhibition, usual class: inhibitors. 330,000 compounds, 0.46% hits. AID 720580; calls by dose curve; tested in A549 cells; also: potency is read from the fitted curve at half-maximal effect; nearly all actives have a fitted effect of over 30% in size
HCV inhibitor – HCV inhibition; 340,000 compounds, 3.4% hits; Huh7.5.1 HCVcc-Cre infection, luciferase reporter, 44 h; Potency, µM (titrated, usually from 41.8 µM), without a hit: at the top dose activity change, negative = inhibition, actives largely listed as inhibitors; AID 651820; also: potency is read from the fitted curve at half-maximal effect
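Antiviral activity was scored by luciferase reporter output from cells infected with HCVcc-Cre (~0.5 moi) in presence of compound, 44 h infection period, cells seeded 1,000/well 4 h prior.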
HCMV inh – inhibitors of human cytomegalovirus; activity change, negative = inhibition, % at 57.5 µM; HFF cells, HCMV-luciferase reporter, 72 h; stronger effect = lower value; 410,000 compounds, 4.5% hits; in the data active = activity change below about -60%; inconclusive = no clear call, values can overlap the other calls; inactive = above about -39%
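Screen run at 2 compound doses on HFFs infected with reporter HCMV, MOI 1 PFU/cell. Luciferase activity from cell lysates at 72 h post infection gave inhibition relative to buffer-only and Salinomycin wells.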
FMDV inh – antivirals against foot and mouth disease virus. 410,000 compounds, 1.2% hits. Potency, µM (series often up to 57.9 µM), for inactives: at the highest dose activity change, negative = inhibition, most hits filed as inhibitors. FMDV antiviral cell-based qHTS; calls by dose curve; tested in HEK293T cells; also: read-out not given here; potency is read from the fitted curve at half-maximal effect; nearly all actives have a fitted effect of over 45% in size
* hit, by the source's call; i = inactive; ? = inconclusive; / = not tested or not shown; ! = not active in a repeat; [ ] = dose if it differs, or a comment. A selection: hits, their analogues and other compounds. The true share with any hit is near 9.3%. Unless noted, calls follow the shape of the dose curve; as a rule, active = well fitted curve in the direction sought with a large enough effect; inconclusive = small, poorly fitted or top-dose-only effect, or another doubt; inactive = no such curve, though single readings can be large; an effect the other way counts as inactive or inconclusive. % is scaled to controls: 0 for no effect and ±100 for the full control effect.

SMILES | Vaccinia mCherry | Sm TGR inh | Vaccinia Venus | HCV inhibitor | HCMV inh | FMDV inh
CCOC(=O)CCCCCN1C(=O)c2cccc3cccc(c23)C1=O | / | -1.2% | / | -5.6% | -100.2* | -2.7%
COc1ccc(/C=C/C(=O)Nc2ccc3nc4n(c(=O)c3c2)CCCC4)cc1OC | / | 0.2% | / | -27.9% | -34.2 | -6.4%
O=C(NC1(C(F)(F)F)N=C(c2ccccc2)N(C2CCCCC2)C1=O)c1ccc(F)cc1 (stereo not given) | -0.4% | 3.7% | -8.2% | / | -29.9 | 0.0%
COc1ccccc1N1CCN(C(=O)CCCN2C(=O)c3cccc4cccc(c34)C2=O)CC1 | 11.2µM* | -0.9% | -27.5% | 8.91µM* | 7.5 | ?
Cc1ccc(-c2cn(-c3ccc(SC(F)F)cc3)c3[n+]2CCC3)cc1 | -11.4% | -4.2% | -17.7% | ? | -97.7* | ?
CCc1cccc(C)c1NC(=O)CSc1n[nH]c(-c2ccccc2)n1 | -13.1% | 3.8% | -15.9% | / | -11.8 | ?
O=c1c2ccccc2c(/C=N/c2ncn[nH]2)c(O)n1Cc1ccccc1 | ? | 8.5% | ? | ? | -82.4*! | -4.0%
O=[N+]([O-])c1ccc2c(c1)oc1ccccc12 | / | 11.3% | / | -3.4% | -93.3* | -13.1%
COCCCN=C(c1ccco1)n1c(=S)nc(-c2ccco2)n(CCCOC)c1=S | -5.7% | 20µM* | 4.3% | -12.0% | 85.5 | /
N#CC1=C2N=C(N)c3ccccc3N2C2=C(C(=O)CCC2)C1c1cccc(Cl)c1 (stereo not given) | / | -10.8% | / | ? | -69.8* | -3.5%
CN(C)S(=O)(=O)c1ccc(N2CCCC2)c(C(=O)NCC2CCCCC2)c1 | i | -14.9% | -17.4% | 8.91µM* | -38.7 | -14.0%
CC(Cl)C(=O)NC(=O)NC12CC3CC(CC(C3)C1)C2 (stereo not given) | -11.7% | -15.4% | -7.2% | 10.8% | -33.1 | -19.6%
O=c1cc(C(F)(F)F)[nH]c2ccc(OC(F)(F)F)cc12 | ? | 5.9% | ? | ? | -94.6* | ?
c1ccc(Cc2nnc3sc(-c4cccnc4)nn23)cc1 | / | 4.5% | / | 4.2% | -62.6* | 20.1%
C[n+]1ccccc1/C=C/c1ccc(C#N)cc1 | 0.1% | 44.7µM* | -2.0% | 17.2% | -21.7 | 2.2%
Cc1ccc(N2C(=O)C3C4C=CC(CNC(=S)N5CCN(c6ccccc6)CC5)(O4)C3C2=O)cc1 (stereo not given) | / | 2.51µM* | / | -21.2% | -32.0 | ?
Cc1cc(/C([O-])=C(/C(=S)Nc2ccc(F)cc2)[n+]2ccccc2)c(C)n1-c1ccc(F)cc1 | / | 0.0% | / | 14.1µM* | 13.2 | -5.7%
Nc1nc(SCC(=O)N2N=C(c3ccc(Cl)cc3)CC2c2ccco2)n[nH]1 (stereo not given) | i[7.34 µM] | -0.3% | 0.0%[7.34 µM] | 7.0% | 11.5 | 4.1%
Cc1ccccc1OCc1nnc(SCC(=O)NC2CCCCC2)o1 | i | -2.3% | 2.8% | 10.9% | -3.5 | -10.5%
COc1ccc(N(CC(=O)NCc2ccco2)S(C)(=O)=O)c(OC)c1 | -1.5% | -17.5% | -8.6% | 9.1% | 22.0 | -6.0%
Cc1cccc(C)c1NC(=O)C1c2ccccc2OCC(=O)N1CC(F)(F)F (stereo not given) | 16.7% | / | 1.9% | / | 2.2 | -11.5%
CCOC(=O)C1CCCN(C(=O)Cn2c(=O)cc(C)c3c(C)nn(C)c32)C1 (stereo not given) | -11.1% | -7.5% | -6.1% | / | -9.6 | ?
NC(=O)C1CCN(c2ncnc3c2c(-c2ccccc2)cn3-c2ccccc2)CC1 | ? | -31.5% | ? | -28.1% | 39.1 | 0.0%
Cc1cccc(-n2nc([N+](=O)[O-])c(=NC3CCN(Cc4ccccc4)CC3)n2O)c1 | / | 0.8% | / | 8.91µM* | -63.9* | -21.9%
CCCC(O)(c1ccccc1)C(CN1CCOCC1)c1ccccc1 (stereo not given) | / | 0.0% | / | -22.7% | ? | -21.7%
SMILES | Vaccinia mCherry | Sm TGR inh | Vaccinia Venus | HCV inhibitor | HCMV inh | FMDV inh
Cc1ccccc1C(=O)Nc1cccc(NC(=O)c2ccc(-c3ccc(Br)cc3)o2)c1 | / | 37.9% | -20.9% | ? | -96.2* | ?
CCOc1ccc(S(=O)(=O)N2CCCCC2)cc1NC(=O)CN1C(=O)NC(C)(c2ccc(C)cc2)C1=O (stereo not given) | ? | 6.1% | ? | 10µM* | / | 0.3%
COc1cc(OC)cc(-c2cc3nc(C)c(CCC(=O)NCCc4cccc(C)c4)c(C)n3n2)c1 | -16.0% | 8.2% | -7.7% | / | -35.9 | -27.2%
COc1cc(OC)cc(-c2cc3nc(C)c(CCC(=O)Nc4ccccc4OC)c(C)n3n2)c1 | -8.8% | 0.7% | -5.9% | / | -61.6* | ?
O=C(Nc1nccs1)c1c(O)c2c([nH]c1=O)CCCC2 | i | 11.4% | -4.2% | 12.6% | 0.0 | 40.4%
O=C(O)CSc1nc2c(c(C(F)(F)F)n1)CCCC2 | 15.6% | 4.3% | -3.1% | 12.1% | -96.0*! | -8.0%
CCCCC1=CC2=C(c3ccco3)C(=O)C(C)(OC(=O)c3ccc(OC)cc3)C(=O)C2=CN1Cc1ccc(OC)cc1 (stereo not given) | / | -2.0% | / | / | / | /
COc1ccccc1N1CCN(C(=O)CN2C(=O)c3cccc4cccc(c34)C2=O)CC1 | -16.0% | 13.0% | -2.2% | ? | -2.6 | ?
COc1ccc(NCc2nnc(SCC(=O)Nc3nc(-c4ccccc4)cs3)n2-c2ccccc2)cc1 | i | 0.4% | -21.6% | ? | -82.5* | -11.8%
CN(c1ncnc(N)c1[N+](=O)[O-])C1CCS(=O)(=O)C1 (stereo not given) | / | 1.2% | / | -25.3% | -74.2* | -9.8%
CCOC(=O)Cc1cnc(NC(=O)CSc2nc(N)cc(=O)[nH]2)s1 | i | -8.4% | -8.0% | 9.5% | ? | -9.5%
O=C(c1ccccc1)N1CCN(C(=O)C23CC4CC(CC(C4)C2)C3)CC1 | -14.5% | -7.7% | -7.3% | 0.9% | 30.2 | -16.7%
COc1ccc(C=O)cc1Cn1c(=O)n(CCC(=O)NCc2ccco2)c(=O)c2sccc21 | i | 1.1% | -6.9% | 26.7% | -37.0 | 1.5%
CC(=O)Nc1ccc(S(=O)(=O)Nc2cc3c(cc2C(C)=O)OCO3)cc1 | i | -7.8% | -8.3% | -29.1% | 8.7 | -11.6%
CN(c1ccc(OCC(=O)NCCc2ccccc2)cc1)S(=O)(=O)c1ccc(Cl)cc1 | -11.5% | 5.6% | ? | ? | 19.0 | 23.9%
C=CCn1c(O)c(N=NC(=O)CNC(=O)c2cccs2)c2ccccc21 | -14.1% | -13.9% | -12.9% | ? | -21.6 | 1.2%
CCC1C(=O)C(C)(C)C(=O)OC1c1ccc([N+](=O)[O-])cc1 (stereo not given) | -7.9% | -16.5% | -16.6% | -30.0% | 59.1 | -18.1%
CCOc1ccc(NC(=O)C2CCCN(c3nnc(C)c4c(C)n(-c5ccccc5)nc34)C2)cc1 (stereo not given) | -13.1% | -9.7% | -11.2% | / | 2.4 | -4.0%
COc1ccc(C(=O)Nc2cc(C(=O)NCCc3ccccc3)ccc2Cl)cc1 | -6.6% | -9.4% | -11.5% | 8.91µM* | 25.7 | /
CCCN1CCC(=O)N([C@H](CSc2ccccc2)c2ccccc2)CC1 | i | 39.8µM* | -5.4% | -16.6% | -102.1* | 62.4%
Nc1cc(C(=O)OCC(=O)N2CCC(Cc3ccccc3)CC2)ccc1Cl | / | 3.3% | / | 0.0% | -64.6* | -18.1%
